Compound activity from PubChem BioAssay.
Sampled rows, rich in hits. Any-hit rate of the full collection: about 4.2%.
CHOP inhibitor – inhibitors of CHOP induction in ER stress response. CHO-K1 CHOP-promoter luciferase, tunicamycin-induced, 15-18 h. inhibition, % at 10 µM. 3.8% of 220,000 active;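 active = compounds that reduced the stress-induced luciferase reporter signal by more than about 70% of percent inhibition, limit read from the data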
Hsp70 act – Hsp70 transcriptional activation, primary screen. 0.04% of 200,000 active. HeLa Hsp70 promoter luciferase reporter, luminescence; scaled: vehicle 0, proteasome-inhibitor control 100%. activation, % at 10 µM;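 active = activation above the mean across all tested compounds plus 3 SD, cutoff set per campaign, cut at about 5.5% in these data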
S1P4 ag – human S1P4 receptor agonism; O95977; S1P4-expressing cell line, agonist reporter assay; 0.35% of 220,000 active; activation, % at 4.98 µM; in the data active = activation above about 11%
Target sequence (O95977 whole entry, looked up): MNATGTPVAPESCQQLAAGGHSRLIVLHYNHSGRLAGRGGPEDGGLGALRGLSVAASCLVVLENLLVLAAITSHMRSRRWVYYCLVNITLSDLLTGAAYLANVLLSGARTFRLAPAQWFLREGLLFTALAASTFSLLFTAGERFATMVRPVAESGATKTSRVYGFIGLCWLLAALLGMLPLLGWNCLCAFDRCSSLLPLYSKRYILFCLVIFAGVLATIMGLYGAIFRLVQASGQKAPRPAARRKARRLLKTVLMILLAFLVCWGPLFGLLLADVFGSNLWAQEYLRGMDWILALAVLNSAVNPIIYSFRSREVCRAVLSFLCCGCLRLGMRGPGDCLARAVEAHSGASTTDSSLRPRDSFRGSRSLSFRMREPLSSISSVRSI
S1P4 antagonist – antagonists of human S1P4 receptor | O95977 | S1P4-expressing cells, antagonist mode, reporter read-out | inhibition, % at 4.98 µM | 0.26% of 220,000 active; in the data active = inhibition above about 29%
CHOP inh conf – confirmation of CHOP induction inhibitors. CHO-CHOP promoter luciferase reporter, tunicamycin-induced, luminescence. shares compounds with CHOP inhibitor. inhibition, % at 10 µM. 45% of 2,100 active;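 active = mean of three repeat readings of reporter signal inhibition above a set limit, cut at about 70% in these data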
Hits are given with their value; – = inactive; · = no result shown.

SMILES	CHOP inhibitor	Hsp70 act	S1P4 ag	S1P4 antagonist	CHOP inh conf
CC(C)(C)CC(=O)Nc1cc(S(=O)(=O)N2CCCCCC2)ccc1Cl	–	–	–	–	·
COc1ccc(CC2(CO)CCN(CC3=Cc4cc(Cl)ccc4OC3)CC2)cc1	102	–	–	–	105
O=c1[nH]c(CSc2nnnn2-c2ccc(Cl)cc2)nc2ccccc12	–	–	–	–	·
Cc1ccc(C2=N/C(=C\c3cccnc3)C(=O)O2)cc1	–	–	–	–	·
Cc1cc(Nc2cccc(O)c2)c2ccccc2n1	–	–	–	–	·
COc1ccc(N=Nc2ccc(O)c3ncccc23)cc1	–	·	–	–	·
O=C(N=Nc1c(O)[nH]c2ccccc12)c1cccc(S(=O)(=O)N2CCCCC2)c1	96.8	–	–	–	–
NC(=O)c1ccc(Cc2ncc(C(F)(F)F)cc2Cl)s1	–	–	–	–	·
CC(NC(=O)c1sc2cc([N+](=O)[O-])ccc2c1Cl)C(C)(C)C (stereo unspecified)	–	–	–	–	·
O=C(N/C(=C/c1cccc(Br)c1)c1nc(=S)[nH][nH]1)c1ccccc1	–	–	–	–	·
CCCN(C(=O)c1ccco1)c1nnc(-c2ccncc2)s1	–	–	–	–	·
O=c1cc(-c2c(F)c(F)c(F)c(F)c2F)oc2c(F)c(F)c(F)c(F)c12	108.6	–	–	–	124.0
CCCc1nnc(SCC(=O)N2CCOCC2)n1CC1CCCO1 (stereo unspecified)	–	–	–	–	·
COc1ccc(CNc2cc(NCCCO)c([N+](=O)[O-])c3nonc23)cc1	–	–	–	–	·
Cc1[nH]c2ccc(F)cc2c1CCN1C(=O)OC(C)(C)C1(C)O (stereo unspecified)	–	·	–	–	·
c1csc(C2Nc3cccc4cccc(c34)N2)c1	97	–	–	–	–
O=C1/C(=C/c2ccncc2)SC(=S)N1C1CCS(=O)(=O)C1 (stereo unspecified)	104	–	–	–	103
S=C(Nc1ccc(Cl)c(Cl)c1)NC1CCN(Cc2ccccc2)CC1	105.4	–	–	–	–
CCC(=O)Nc1cccc(C(=O)/C=C/c2ccc(F)cc2)c1	–	–	–	–	·
COc1ccc(N2C(=O)CC(NCc3ccncc3)C2=O)cc1 (stereo unspecified)	–	–	–	–	·
CCC(Oc1ccccc1)C(=O)N(Cc1ccccc1)c1ccccn1 (stereo unspecified)	–	–	–	–	·
O=S1(=O)c2ccccc2N=NN1Cc1ccc(Cl)cc1	109	–	–	–	–
O=C(CC1C(=O)NCCN1Cc1ccc(-c2ccccc2)cc1)NCCCn1cccn1 (stereo unspecified)	–	–	–	–	·
c1ccc2c(-c3c[nH]c4ccccc34)c3ccccc3nc2c1	98	–	–	–	–
Nc1ccc(SC(F)(F)F)cc1C(=O)c1ccccc1	104	–	–	–	111
SMILES	CHOP inhibitor	Hsp70 act	S1P4 ag	S1P4 antagonist	CHOP inh conf
O=C(Nc1ccc(Cl)c(Cl)c1)O/N=C/c1ccncc1	–	–	–	–	·
C/C(N)=C(/C#N)C(=O)COC(=O)C1CCC(C(C)(C)C)CC1 (stereo unspecified)	97.3	–	–	–	86.7
COc1ccc(OC)c(N=c2ssnc2Cl)c1	106.8	–	–	–	–
O=C(CSc1nn(-c2ccccc2)c(=S)s1)Nn1cnnc1	–	–	–	–	·
Cc1nn(C)c(C)c1NC(=O)CSc1nc(C2CC2)nc2c1cnn2-c1ccccc1	102.3	–	–	–	–
COc1cc(/C=C2\SC(=O)N(Cc3ccc(F)cc3)C2=O)cc([N+](=O)[O-])c1O	–	–	–	–	·
CCCCCCCCCCCCCCCC[n+]1cccc2ccccc21	106	–	–	–	120
CCCC(=O)NC(NC(=S)Nc1ccc(N=Nc2ccccc2)cc1)C(Cl)(Cl)Cl (stereo unspecified)	100	–	–	–	83
Cc1cccc(NC2=C/C(=N/S(=O)(=O)c3cccs3)c3ccccc3C2=O)c1	106	–	–	–	114
CS(=O)(=O)c1nc(-c2ccc(Br)cc2)cc(-c2ccccc2)c1C#N	108.4	–	–	–	–
Cc1ccc(-c2cc3c(nn2)-c2ccccc2C3=O)cc1	101	·	–	–	108
O=C1[C@H]2[C@H]3[C@H](O)[C@H](O)C/C(=N\OC[C@@H](O)COCc4ccco4)[C@@H]3CC[C@H]2C(=O)N1c1ccc(F)cc1F	–	–	–	–	·
COc1ccc(C2SCC(=O)N2CCc2ccc(OC)c(OC)c2)cc1 (stereo unspecified)	–	–	–	–	·
COc1ccc(Oc2ccc(C(F)(F)F)cc2NC(=O)c2ccc(C)cc2)cc1	–	·	–	–	·
Cc1ccc(NC(=O)c2nc[nH]c2C(=O)N[C@@H](C)C(=O)OC(C)(C)C)cc1	96.6	·	·	·	78.2
CCOc1ccc2nc(SCC(=O)Nc3ccc4c(c3)OCCO4)[nH]c2c1	–	–	–	–	·
Cn1cccc1Cc1nnc(SCC(=O)Nc2ccc(Cl)cc2)n1-c1ccc(F)cc1	–	–	–	–	·
CCSc1nc2cc(OC)c(OC)cc2c(=O)n1CCc1ccccc1	–	–	–	–	·
CCCNC(=O)CN(C)C(=O)c1n[nH]c2ccccc12	–	–	–	–	·
Cc1c(NC(=O)c2ccc3c4c(cccc24)CC3)c(=O)n(-c2ccccc2)n1C	–	–	–	–	·
COc1cc(/C=N/N(C)c2ccccc2)cc(Cl)c1O	97.3	–	–	–	–
COCCNC(=O)c1ccc(CS(=O)(=O)c2ccccc2)o1	–	–	–	–	·
O=C(N/N=C/c1ccc([N+](=O)[O-])s1)c1cccc(Br)c1	97	–	–	–	–
Cc1cccc(OCC(=O)N/N=C\C=C\c2ccc3c(c2)OCO3)c1C	97.8	–	–	–	95.0
Cc1sc(-c2ccncc2)nc1OC(=O)c1cc(Cl)cc(Cl)c1	104	–	–	–	–
SMILES	CHOP inhibitor	Hsp70 act	S1P4 ag	S1P4 antagonist	CHOP inh conf
COc1cc2c3c(c1)c(N=NC(N)=S)c(O)n3C(C)(C)C=C2C	–	·	–	–	·
O=C(COC(=O)C1=COCCO1)Nc1ncc(C(F)(F)F)cc1Cl	–	–	–	–	·
C=CCNc1ncnc2ccccc12	·	–	–	–	·
CCN(CC)S(=O)(=O)c1cccc(-c2n[nH]c(=S)n2C)c1	–	–	–	–	·
CCOC(=O)Cc1c(C)nc2c(-c3ccc(Cl)cc3)cnn2c1C	–	–	–	–	·
COc1ccccc1C(=O)NC(=Nc1nc2ccccc2o1)NC(=O)c1ccccc1OC	106	–	–	–	134
CC(=O)Nc1ccc(NC(=O)C(C)OC(=O)/C=C/c2cn(-c3ccccc3)nc2-c2cccnc2)cc1 (stereo unspecified)	104	–	–	–	–
O=C(NNc1nc2ccccc2o1)c1ccccc1	–	·	–	–	·
COc1ccc(C(=O)CCc2nc3ccccc3s2)cc1	–	–	–	–	·
